Screening results deposited in PubChem BioAssay by National Center for Advancing Translational Sciences (NCATS).
An excerpt weighted towards active compounds, which were near 1.9% of everything screened.
PINK1 modulator – PINK1 expression modulation; 410,000 compounds, 0.2% hits; Potency, µM (titrated, usually from 76.6 µM), usual class: activators; PINK1 immunofluorescence, high-content cytometry, 24 h; active means well fitted activation curve with a large enough effect; inconclusive means small, poorly fitted or top-dose-only effect; cell line not stated here; further: nearly all actives have a fitted effect of over 65% in size
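Compound titrations (5 concentrations, 24 h) on a stable cell line; DMSO and CCCP controls. Endpoint: fixed-cell PINK1 immunofluorescence with mitochondrial, cell and nuclear markers, scanned by microplate cytometer.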
Menin-MLL TR inh – displaces Texas Red mutant MLL peptide from human menin | O00255 | 270,000 compounds, 0.23% hits | Menin + Texas Red MLL mutant peptide, fluorescence polarization | Potency, µM (top dose mostly 61.6 µM), most hits filed as inhibitors; active means well fitted inhibition curve with a large enough effect in the polarisation, with a control signal flat, not every such curve was filed as active; inconclusive means small, poorly fitted or top-dose-only effect, or effect the other way, or a change in a side signal; inactive means no such curve, though single readings can be large or run the other way; the % refers to the polarisation
ClpP mod – qHTS Assay for Activators of ClpP; 340,000 compounds, 1.9% hits; AID 651965, 2013; Potency, µM (titrated, usually from 57.5 µM); purified B. subtilis ClpP, FRET peptide cleavage, 20 min; active means well fitted falling curve with a large enough effect; inconclusive means small, poorly fitted or top-dose-only effect; inactive means no such curve, though single readings can be large or run the other way; further: the source files actives as falling curves though it sought activators and does not explain the sign; nearly all actives have a fitted effect of over 65% in size
Target sequence (P80244 whole entry, looked up): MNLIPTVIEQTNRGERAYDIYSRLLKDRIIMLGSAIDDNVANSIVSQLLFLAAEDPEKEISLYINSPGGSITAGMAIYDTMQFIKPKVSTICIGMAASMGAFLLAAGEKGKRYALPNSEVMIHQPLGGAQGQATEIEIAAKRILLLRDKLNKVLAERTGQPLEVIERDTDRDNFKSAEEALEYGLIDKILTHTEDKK
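FRET quenching reversal measured ClpP activation: 10 microg/mL B. subtilis ClpP at pH 8 with the FRET-FV decapeptide, read at 430 nm after 320 nm excitation. The 20-min minus 0-min signal was scaled between DMSO/no-enzyme wells and ADEP (5.8 microM final).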
Menin MLL FP FL – inhibitors of human menin-MLL interaction, wild-type MLL peptide; FP activity change, % at 61.4 µM; 290,000 tested, under 10 active; Fluorescence polarization, fluorescein-MLL peptide displacement from menin; AID 1766; active means well fitted curve in the direction sought with a large enough effect in the polarisation, not every such curve was filed as active; inconclusive means small, poorly fitted or top-dose-only effect, or effect the other way, or a change in a side signal; inactive means no such curve, though single readings can be large or run the other way; the % refers to the polarisation
MLL CXXC-DNA inh – inhibitors of human MLL CXXC domain-DNA interaction | Q03164 | MLL-CXXC / FITC-HOXA9 DNA fluorescence polarization | Potency, µM (series often up to 115 µM), hits mostly inhibitors | 290,000 compounds, 0.037% hits | AID 2662; active means well fitted inhibition curve with a large enough effect in the polarisation, with a control signal flat, not every such curve was filed as active; inconclusive means small, poorly fitted or top-dose-only effect, or effect the other way, or a change in a side signal; inactive means no such curve, though single readings can be large or run the other way; the % refers to the polarisation
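Steps: dispense CXXC domain solution (7 uM) → pin compounds or unlabeled HOX-A9 DNA control → 5 min ambient → add FLSN-HOX-A9 solution (50 nM) → spin → 30 min ambient → fluorescence polarization. Tris pH 7.5/NaCl/DTT/BSA buffer.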
Epigenetic reg – epigenetic control regulation, reporter derepression | Potency, µM (doses to about 53.9 µM), hits mostly activators | AID 1865 | 280,000 compounds, 0.2% hits | murine LDR cells, GFP reporter derepression, 30 h; active means well fitted activation curve with a large enough effect; inconclusive means small, poorly fitted or top-dose-only effect; further: nearly all actives have a fitted effect of over 60% in size
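In this reporter-derepression format, murine cells bearing a silenced integrated CMV-GFP locus incubate with test compound (30 h, 37 C), then are washed and imaged; fluorescent objects of 20–120 um count as induced cells.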
Hits are given with their value; - = inactive; ? = inconclusive; . = no result shown.

SMILES	PINK1 modulator	Menin-MLL TR inh	ClpP mod	Menin MLL FP FL	MLL CXXC-DNA inh	Epigenetic reg
COc1cc(C2C(C#N)=C(N)Oc3c2ccc2ccccc32)ccc1OCC(=O)Nc1ccccc1C (stereo unspecified)	-	25.1µM	-	-	-	-
CCOC(=O)N1CCc2cc(OC)c(OC)c3c2c1cc1cc(OC)c(OC)cc13	-	.	28µM	.	.	.
O=C(NCCN1CCOCC1)c1cc(-c2ccc(F)cc2)nc2ccccc12	-	.	25µM	.	.	.
c1nc2sc3c(c2c2nnnn12)CCC3	-	-	14.1µM	-	-	-
OCCN1CCN(c2cc(-c3ccc(CO)cc3)nc3ccnn23)CC1	-	.	-	.	.	.
O=C(Nc1cccc(N2CCC(NCc3cnn(-c4ccccc4)n3)CC2)c1)c1cccnc1	-	.	.	.	.	.
CCc1ccc(S(=O)(=O)c2cn(CC)c3cc(N4CCCCC4)c(F)cc3c2=O)cc1	-	.	25.1µM	.	.	-
Cc1cccc(NC(=O)N[C@@H](C)C(=O)O)c1	-	-	16µM	-	-	-
CCN(CC)C(=O)CSC1=Nc2ccccc2C2=NC(c3ccccc3)C(=O)N12 (stereo unspecified)	-	-	15.8µM	-	-	-
COc1cc(CN2CCc3nnc(C(NS(C)(=O)=O)C(C)C)n3CC2)ccc1F (stereo unspecified)	-	.	.	.	.	.
CCn1c(C)c(C(C)=O)c(N2CCN(c3ccc(F)cc3)CC2)nc1=S	-	-	-	-	-	-
O=C(Cn1c(-c2cccs2)cc2cc(F)ccc21)N1CCCCC1	-	.	?	.	.	-
COc1ccc(C(=O)NCC2(N3CCCCC3)CCCCC2)cc1S(=O)(=O)N(C)C	-	-	.	-	-	.
CCOc1ccc(NC(=O)CCNC(=O)Cn2ccc3ccccc3c2=O)cc1	-	-	31.6µM	-	-	.
O=S(=O)(Nc1nc2ccccc2nc1N1CCc2ccccc2C1)c1ccc(Cl)cc1	15.8µM	-	?	?	-	-
Cc1nc2c(C(=O)NCc3ccc4c(c3)OCO4)cnn2c(C)c1Cc1ccc(F)cc1Cl	-	?	35.5µM	-	-	-
O=C(COC(=O)c1cccc(F)c1)Nc1cccnc1Cl	-	-	25.1µM	-	-	-
COc1cccc(CNC(=O)COCc2cc(-c3ccc4c(c3)OCO4)on2)c1	-	.	-	.	.	-
CCOC(=O)c1cc2c(=O)n3cccc(C)c3nc2n(CCCOC)c1=NC(=O)c1cccnc1	-	-	16µM	-	-	-
COc1ccc(-c2ccc(C(=O)NCC3Cc4cccc(-c5nc(C)cnc5C)c4O3)o2)cc1 (stereo unspecified)	-	.	.	.	.	.
Cc1cc(C)n2c(Br)c(CSc3nc4ccccc4o3)nc2n1	-	-	28µM	-	-	-
COc1ccc(C2=CC3=C(Br)C(=O)C(C)(OC(=O)c4ccc(Cl)nc4)C(=O)C3=CO2)cc1 (stereo unspecified)	14.1µM	-	-	?	-	-
CCc1ccc(Nc2nnc(-c3cc4cc(OC)ccc4oc3=O)s2)cc1	-	.	-	.	.	15.8µM
COc1cc(OC)c(/C=C/c2cc3ccccc3c[n+]2C)c(OC)c1	11µM	.	-	.	.	.
CCCC(=O)Nc1c(-c2ccccc2OC)c(=O)c2ccccc2n1C	-	.	-	-	-	-
SMILES	PINK1 modulator	Menin-MLL TR inh	ClpP mod	Menin MLL FP FL	MLL CXXC-DNA inh	Epigenetic reg
C=CCOc1ccc2cccc(/C=N/NC(=O)c3cc4cc([N+](=O)[O-])ccc4s3)c2c1	20µM	-	-	-	-	?
O=C(Cn1cc(SCc2ccc(Cl)cc2)c2ccccc21)N1CCOCC1	-	-	-	-	-	-
COc1cc(/C=C/c2cncc(/C=C/c3cc(OC)c(OC)c(OC)c3)c2)cc(OC)c1OC	-	.	-	.	.	.
COc1ccc(C2=CC(c3ccc(C)cc3)n3nnnc3N2)cc1 (stereo unspecified)	-	-	25.1µM	?	-	-
Cc1cccc(CN2C[C@H](Sc3ccccn3)C[C@H]2C(=O)Nc2ccc3sc(C)nc3c2)c1	-	.	.	.	.	.
Cc1n[nH]c(=S)n1/N=C/c1ccccc1OCc1ccc(Cl)cc1Cl	12.6µM	-	?	.	-	-
Cc1nn(-c2ccccn2)c2nc(-c3cccs3)cc(C(=O)NCc3ccco3)c12	-	-	12.6µM	-	-	-
COc1cccc(Oc2c(C)oc3c(CN4CCOCC4)c(O)ccc3c2=O)c1	-	.	-	.	.	.
COc1ccc(CN2CCOc3c(cc(-c4cccc(OC)n4)cc3OC)C2)c(O)c1	-	.	.	.	.	.
COc1ccc(CN2CCOc3ccc(C(O)c4cccnc4)cc3C2)cc1O (stereo unspecified)	-	.	.	.	.	.
CCC(=O)NC(Cc1ccccc1)c1ccc2c(c1)OCCCO2 (stereo unspecified)	-	-	22.4µM	-	-	-
Cc1cc(Cl)ccc1OCC(=O)NCC1Cc2cc(-c3cnccn3)ccc2O1 (stereo unspecified)	-	.	.	.	.	.
CCOC(=O)C(C)Sc1ncnc2c1c(-c1ccccc1)cn2-c1ccc(OC)cc1 (stereo unspecified)	-	-	25µM	-	-	-
N#Cc1ccsc1NC(=O)c1ccc(Cl)c([N+](=O)[O-])c1	31.6µM	.	-	-	-	-
CCC1(CC)NC(=S)NC1=S	-	.	28µM	.	.	.
Cc1cccc2c(/C=C/c3ccc(N(C)C)cc3)ccnc12	-	.	-	.	.	.
Cc1ccccc1N=C/C=C1/C=C(c2ccccc2)OC(C)(C)O1	-	-	-	-	-	22.4µM
CN1CCc2c(sc(/N=C/c3cccs3)c2C(N)=O)C1	-	-	10µM	?	-	-
COc1ccc2nc(N3C(=O)CC(C(C)c4ccccc4)C3=O)sc2c1 (stereo unspecified)	-	-	28.2µM	-	-	-
Cc1c(C(=O)NCc2ccccc2)sc2nc[nH]c(=O)c12	-	.	-	.	.	-
Cc1ccc(C(=O)N(Cc2cc3cccc(C)c3nc2N2CCC(O)CC2)C2CC2)cc1	-	.	.	.	.	.
COc1ccc(/C=C/C(=O)CC(=O)/C=C/c2cccc(O)c2OC)cc1O	.	-	.	?	.	13µM
O=C(Cn1c(=O)n(CC2CCCO2)c(=O)c2ccccc21)Nc1cccc(Cl)c1 (stereo unspecified)	-	.	-	.	.	-
CC(NC(=O)c1cnn2c1NC(=C1CC1)C=C2C(F)F)c1ccncc1 (stereo unspecified)	-	.	-	.	.	.
COc1cccc(-c2nn(-c3ccccc3)cc2CO)c1	-	-	-	-	-	-
SMILES	PINK1 modulator	Menin-MLL TR inh	ClpP mod	Menin MLL FP FL	MLL CXXC-DNA inh	Epigenetic reg
CC1=C(C#N)C(C)C2=C(CC(C)(C)CC2=O)N1 (stereo unspecified)	-	-	17.8µM	-	-	-
COc1cc(C=Nc2ccccc2C(=O)Nc2ccccc2)cc(OC)c1OC	-	-	25.1µM	-	-	-
COc1ccccc1OCC(=O)Nc1cc(-c2ccc(C)cc2)no1	-	.	-	.	.	-
COc1ccc(Br)c(C(=O)N2CCN(S(=O)(=O)/C=C/c3ccccc3)CC2)c1	-	-	28µM	-	?	-
COc1cc(SC)ccc1C(=O)OCC(=O)NC(=O)NC(C)C	-	-	.	-	-	-
Cc1cc(N2CCN(C)CC2)nc2ccc(NC(=O)CCC(=O)NCc3ccco3)cc12	-	-	22µM	-	-	-
